Each structure is given as a SMILES string. The list shows a part of the results. Where a call stands in place of a potency, no number is given. Inconclusive results are not listed. Activity calls are given as the source filed them. Calls follow the shape of the dose curve; as a rule, active = well fitted activation curve with a large enough effect; inconclusive = small, poorly fitted or top-dose-only effect; inactive = flat fitted curve, though single readings scatter.
Potency is read from the fitted curve at half-maximal effect.

The target in this assay is Thyrotropin-releasing hormone receptor (Homo sapiens) (UniProt P34981). As to the kind of experiment: qHTS for Small Molecule Agonists and Allosteric Enhancers of Human TRH Receptor: Confirmation Screen for Agonists. Also: nearly all actives have a fitted effect of over 75% in size. The note with it: TRHR-expressing cells, agonist activation read-out; series mostly up to 46.1 µM. The source says: NIH Chemical Genomics Center [NCGC]
Sequence of Thyrotropin-releasing hormone receptor (Homo sapiens) (P34981 whole entry, looked up): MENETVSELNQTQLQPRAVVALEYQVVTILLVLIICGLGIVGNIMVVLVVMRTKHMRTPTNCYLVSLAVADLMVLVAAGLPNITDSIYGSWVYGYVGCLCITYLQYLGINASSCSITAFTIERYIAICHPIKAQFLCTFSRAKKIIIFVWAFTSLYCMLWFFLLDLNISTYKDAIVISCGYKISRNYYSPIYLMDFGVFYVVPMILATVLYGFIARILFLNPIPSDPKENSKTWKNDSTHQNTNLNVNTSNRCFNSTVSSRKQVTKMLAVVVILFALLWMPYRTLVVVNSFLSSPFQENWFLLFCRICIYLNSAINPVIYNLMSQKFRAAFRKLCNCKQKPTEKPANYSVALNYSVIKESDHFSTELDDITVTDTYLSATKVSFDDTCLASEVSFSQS
NIH Molecular Libraries Probe Centers Network [MLPCN]
Assay Submitter (PI): Marvin Gershengorn
This project aims to identify small drug-like molecules that activate (agonists) the thyrotropin releasing hormone (TRH) receptor (TRHR) or enhance its TRH-stimulated activity (allosteric enhancers). TRHR, a drug-accessible cell surface receptor expressed in specific brain regions, and its ligand TRH have been implicated in several central nervous system disorders, including depression and anxiety. Small molecule TRHR agonists or allosteric enhancers that are metabolically stable and able to cross the blood-brain barrier might serve as probes to elucidate the roles of brain TRH receptors in animal models, and might be valuable as lead compounds for the development of drugs to treat patients with central nervous system disorders.
Upon TRHR-Gq activation in TRHR cells, intracellular calcium is released from stores in the endoplasmic reticulum.
For the HTS assay freshly prepared cells are plated at a density of 2000/well in 3 ul of complete DMEM medium containing 10% serum in 1536-well plates and cultured over night at 37 C in a humidified incubator with 5% CO2. The next day, 2 ul of a no wash calcium dye (ABD Bioquest) was added to the cells and plates were incubated at room temperature for 1 hour. For the assay, assay plates were loaded into the FDSS kinetic plate reader. A 10 cycle (1 second/cycle) baseline measurement is taken and then the FDSS online 1536 pintool delivers 23 nl of compound library (as well as TRH controls) to the plate. The plate is measured for kinetically at 1 cycle/sec for 180 seconds and is considered to be the agonist portion of the assay (eg, compounds which activate a positive calcium response during this portion are flagged as potential agonists). Following the 180 second read, 1 ul of either an EC20 (positive modulation assay) is delivered by an onboard pipette head. Measurements are taken kinetically for an additional 180 seconds.
TRHR FDSS Screening Protocol
1. Reagent, 3 uL 2000 cells/well 1536 TC treated Black plate in media containing 10% FCS
2. Time, 18 hours, 33.5C 5% CO2 (cells grown at 37C)
3. Reagent, 2 uL ABD fluo-8 Ca dye
4. Time, 30 min-1.5hrs hours, Room temp (6 plates/batch)
5. Detector, EX 480/EM 530C, FDSS 10 cycles baseline (1sec/cycle)
6. Compound, 23 nL of stock solution from library
7. Detector, EX 480/EM 530C, FDSS 230 cycles (1sec/cycle) Agonist mode
8. Compound, 1 ul EC20 of TRH made up in HEPES HBSS, 10 nM final
9. Detector, EX 480/EM 530C, FDSS 100 cycles (1sec/cycle) Potentiator mode
As for `COc1ccc(Cl)cc1NC(=O)CN(C)Cc1ccc(OC)c(OC)c1`, the Potency result was “inactive”.

Regarding `CC(=O)N1CCN(CC(=O)Nc2ccc(C)c(F)c2)CC1`, the Potency entry was “inactive”. For the compound `Cc1nn(Cc2ccccc2)c(C)c1C(=O)N1CCN(CC(=O)Nc2ccccc2Cl)CC1`, the Potency entry is “inactive”. `NC(N)=Nc1nc(-c2ccccc2)c2cc(Cl)ccc2n1`: the Potency entry is “inactive”. The value for `CCOc1cc(CN2CCCC(CO)(Cc3ccc(F)cc3F)C2)ccc1OC` (stereo not given) was “inactive”; that for `COC(=O)c1cc(N2CCNCC2)nc2ccccc12` was “inactive”; that for `c1cnc(N2CCN(c3ccc4ccccc4n3)CC2)nc1` was “inactive”. `Cn1cccc1C1(C(F)(F)F)NCCNC1=O` (stereo not given): the Potency result was “inactive”.

With `Cc1ccc(Cl)c(OCC(=O)N2CCc3ccccc3C2)c1`, the Potency entry was “inactive”.

As to `CC1(C)Cc2c(cnn2-c2cccc(F)c2)C(NC(=O)c2cc[n+]([O-])cc2)C1` (stereo not given), the Potency result is “inactive”. The value for `Cc1cc(S(=O)(=O)c2cc3ccc(O)c(C)c3oc2=O)ccc1F` was 20.6 µM (active). Regarding `CCOC(=O)C1=C(O)/C(=C/c2cc(C)n(-c3ccccc3)c2C)N=C1C`, the Potency result was “inactive”. The value for `O=C(/C=C/c1ccc(N2CCOCC2)cc1)c1ccccc1` was 20.6 µM (active); that for `O=C1C(=O)N(CCCO)C(c2ccccc2)/C1=C(\O)c1ccc(Br)cc1` (stereo not given) was “inactive”; that for `CC(=O)n1c(C=Nc2ccccc2)c(O)c2ccccc21` was 20.6 µM (active).

Turning to `O=C(Nc1ccccc1)c1cccnc1Nc1ccccc1`, the Potency result was “inactive”. On to `CSc1nnnn1-c1c(C)cc(C)cc1C`, for which the Potency entry was “inactive”. The same measure for `COc1cc(/C=C(\C#N)c2nc3ccccc3[nH]2)ccc1O`: 20.6 µM (active); for `Cc1ccc(-c2cn(S(=O)(=O)c3cccc([N+](=O)[O-])c3)nc2N)cc1`: “inactive”. Consider `O=c1[nH]c2cccnc2n(CCNc2ncc(C(F)(F)F)cc2Cl)c1=O`, for which the Potency entry is “inactive”.

Regarding `CC(=O)c1cc(NC(=O)c2ccccc2)c(=O)oc1/C=C/N(C)C`, the Potency is 20.6 µM (active). In the case of `Cc1cc(C(=O)CCl)c(C)n1CC1COc2ccccc2O1` (stereo not given), the Potency entry was “inactive”. The same measure for `O=C(CN1C(=O)c2cccc3cccc1c23)Nc1ccccc1`: “inactive”; for `Cc1csc(CN(C)C(=O)CC2C(=O)NCCN2CC(C)(C)C)n1` (stereo not given): “inactive”; for `CCc1ccccc1NC(=O)/C(=C/c1ccccc1)c1ccccc1`: “inactive”. The same measure for `O=c1o[nH]c(-c2ccccc2)c1N=Nc1c(F)cccc1Cl`: “inactive”; for `COc1cc(C2C3=C(CCCC3=O)OC3=C2C(=O)CCC3)ccc1OCC(=O)Nc1ccccc1`: “inactive”; for `N#Cc1ccc(Oc2cc(C(F)(F)F)nc(-c3ccccn3)n2)cc1`: “inactive”. The same measure for `Cc1c(/C=N\NC(=O)c2cc3ccccc3o2)c2ccccc2n1C`: “inactive”.

With `CC(C)c1nnc(NC(=O)CCC(=O)N2CCN(c3cccc(Cl)c3)CC2)s1`, the Potency result was “inactive”. On to `CCOc1ncccc1C(=O)OCC(=O)N1c2ccccc2CC1C` (stereo not given), for which the Potency result is “inactive”.

`CC1=C(C)CC(C(=O)NC(C)CCc2ccccc2)C(C(=O)O)C1` (stereo not given): the Potency result was “inactive”.

Take `CN(C(=O)CSc1nnc(Nc2ccccc2)s1)C1CCS(=O)(=O)C1` (stereo not given): the Potency entry was “inactive”. The same measure for `C/C(=N/OC(=O)c1ccc(Br)cc1)c1ccc(C)cc1`: “inactive”; for `COc1ccc(OCc2n[nH]c(=S)n2N)cc1`: “inactive”.

Regarding `CCc1nnc(NC(=O)[C@@H](NC(=O)c2cccc(C)c2)C(C)C)s1`, the Potency result was “inactive”.

For the compound `NS(=O)(=O)c1cccc(NC(=O)CSc2nc3ccccc3n2-c2ccccc2)c1`, the Potency result was “inactive”.

Consider `C/C(=C\c1ccco1)CN1CCC(N2CCC(C(=O)N3CCOCC3)CC2)CC1`, for which the Potency entry was “inactive”. Take `Cc1cccn2c(=O)c3cc(C(=O)NC4CCCCC4)sc3nc12`: the Potency entry is “inactive”.

Consider `COc1ccc(CCn2ccc(O)c(Cc3ccc(Cl)cc3Cl)c2=O)cc1OC`, for which the Potency entry was “inactive”.

The record behind these values is PubChem BioAssay AID493078 (National Center for Advancing Translational Sciences (NCATS), 2011).
